# Reference: PubChem BioAssay (NCATS)
# Active and inactive are the calls of the source. The call rests on the fitted dose curve.
# Molecular target: Catechol O-methyltransferase (Homo sapiens) (UniProt P21964)
# Experiment: Confirmatory Screen for Target Class Profiling of Small Molecule Inhibitors of Methyltransferases (AID 1745852); on activity change, negative = inhibition: on the % scale 0 is the no-effect control and ±100 the full control effect
# Conditions: MTase-Glo luminescence, SAH detection, recombinant enzyme; measured here: COMT max response; stronger effect = lower value
# Potency means the concentration at half of the fitted maximal effect.
# Catechol O-methyltransferase (Homo sapiens), sequence (P21964 whole entry, looked up): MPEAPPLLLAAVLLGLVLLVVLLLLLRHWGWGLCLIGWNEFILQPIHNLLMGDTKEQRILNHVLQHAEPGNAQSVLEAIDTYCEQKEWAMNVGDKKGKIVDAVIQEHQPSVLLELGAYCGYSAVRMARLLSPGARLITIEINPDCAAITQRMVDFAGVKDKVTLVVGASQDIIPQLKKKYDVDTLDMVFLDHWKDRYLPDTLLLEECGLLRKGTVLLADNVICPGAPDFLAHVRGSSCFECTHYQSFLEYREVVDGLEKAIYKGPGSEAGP
row,Structure (SMILES),activity
1,CN(C)C(=O)C(CCN1CCC(O)(c2ccc(Cl)cc2)CC1)(c1ccccc1)c1ccccc1,-5.52%
2,Cn1ccc2cc3c(cc21)CCN3C(=O)Nc1cccnc1,-1.14%
3,Cc1ccc(C(=O)Nc2ccc(S(=O)(=O)O)c3cc(S(=O)(=O)O)cc(S(=O)(=O)O)c23)cc1NC(=O)c1cccc(NC(=O)Nc2cccc(C(=O)Nc3cc(C(=O)Nc4ccc(S(=O)(=O)O)c5cc(S(=O)(=O)O)cc(S(=O)(=O)O)c45)ccc3C)c2)c1,5.77%
4,OCCN1CCN(CCCN2c3ccccc3Sc3ccc(C(F)(F)F)cc32)CC1,-1.96%
5,CN(C)CCC=C1c2ccccc2C=Cc2ccccc21,7.28%

# Molecular target: Guanidinoacetate N-methyltransferase (Homo sapiens) (UniProt Q14353)
# Experiment: as above
# Conditions: MTase-Glo luminescence, SAH detection, recombinant enzyme; activity change, negative = inhibition: at 57.3 µM (top of the series)
Structure (SMILES),"activity change, negative = inhibition",Potency
CN(C)C(=O)C(CCN1CCC(O)(c2ccc(Cl)cc2)CC1)(c1ccccc1)c1ccccc1,6.23%,
Cn1ccc2cc3c(cc21)CCN3C(=O)Nc1cccnc1,-1.78%,
Cc1ccc(C(=O)Nc2ccc(S(=O)(=O)O)c3cc(S(=O)(=O)O)cc(S(=O)(=O)O)c23)cc1NC(=O)c1cccc(NC(=O)Nc2cccc(C(=O)Nc3cc(C(=O)Nc4ccc(S(=O)(=O)O)c5cc(S(=O)(=O)O)cc(S(=O)(=O)O)c45)ccc3C)c2)c1,2.65%,
OCCN1CCN(CCCN2c3ccccc3Sc3ccc(C(F)(F)F)cc32)CC1,,30.6 nM (active)
CN(C)CCC=C1c2ccccc2C=Cc2ccccc21,,3.9 nM (active)

# Molecular target: Nicotinamide N-methyltransferase (Homo sapiens) (UniProt P40261)
# Experiment: as above
# Conditions: MTase-Glo luminescence, SAH detection, recombinant enzyme; measured here: NNMT max response; stronger effect = lower value
# Nicotinamide N-methyltransferase (Homo sapiens), sequence (P40261 whole entry, looked up): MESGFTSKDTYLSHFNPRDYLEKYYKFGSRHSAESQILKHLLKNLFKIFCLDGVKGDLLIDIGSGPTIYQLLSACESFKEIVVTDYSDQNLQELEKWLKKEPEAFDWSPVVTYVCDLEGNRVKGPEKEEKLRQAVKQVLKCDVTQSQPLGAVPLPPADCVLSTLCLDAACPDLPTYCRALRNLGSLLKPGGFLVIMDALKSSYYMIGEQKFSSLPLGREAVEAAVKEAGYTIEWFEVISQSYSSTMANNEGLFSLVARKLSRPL
row,Structure (SMILES),activity
1,CN(C)C(=O)C(CCN1CCC(O)(c2ccc(Cl)cc2)CC1)(c1ccccc1)c1ccccc1,-39.1%
2,Cn1ccc2cc3c(cc21)CCN3C(=O)Nc1cccnc1,-11.7%
3,Cc1ccc(C(=O)Nc2ccc(S(=O)(=O)O)c3cc(S(=O)(=O)O)cc(S(=O)(=O)O)c23)cc1NC(=O)c1cccc(NC(=O)Nc2cccc(C(=O)Nc3cc(C(=O)Nc4ccc(S(=O)(=O)O)c5cc(S(=O)(=O)O)cc(S(=O)(=O)O)c45)ccc3C)c2)c1,-4.38%
4,OCCN1CCN(CCCN2c3ccccc3Sc3ccc(C(F)(F)F)cc32)CC1,-64.7%
5,CN(C)CCC=C1c2ccccc2C=Cc2ccccc21,-9.28%

# Molecular target: Phenylethanolamine N-methyltransferase (Homo sapiens) (UniProt P11086)
# Experiment: as above
# Conditions: MTase-Glo luminescence, SAH detection, recombinant enzyme; measured here: PNMT max response; stronger effect = lower value
# Phenylethanolamine N-methyltransferase (Homo sapiens), sequence (P11086 whole entry, looked up): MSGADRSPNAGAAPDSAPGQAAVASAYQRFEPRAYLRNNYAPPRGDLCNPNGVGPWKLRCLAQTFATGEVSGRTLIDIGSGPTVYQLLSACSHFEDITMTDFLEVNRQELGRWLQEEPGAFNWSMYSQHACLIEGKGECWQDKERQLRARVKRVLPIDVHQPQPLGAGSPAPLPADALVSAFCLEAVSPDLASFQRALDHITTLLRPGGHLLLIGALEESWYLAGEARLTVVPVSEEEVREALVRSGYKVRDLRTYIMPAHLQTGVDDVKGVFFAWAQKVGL
row,Structure (SMILES),activity
1,CN(C)C(=O)C(CCN1CCC(O)(c2ccc(Cl)cc2)CC1)(c1ccccc1)c1ccccc1,-5.06%
2,Cn1ccc2cc3c(cc21)CCN3C(=O)Nc1cccnc1,1.53%
3,Cc1ccc(C(=O)Nc2ccc(S(=O)(=O)O)c3cc(S(=O)(=O)O)cc(S(=O)(=O)O)c23)cc1NC(=O)c1cccc(NC(=O)Nc2cccc(C(=O)Nc3cc(C(=O)Nc4ccc(S(=O)(=O)O)c5cc(S(=O)(=O)O)cc(S(=O)(=O)O)c45)ccc3C)c2)c1,6.94%
4,OCCN1CCN(CCCN2c3ccccc3Sc3ccc(C(F)(F)F)cc32)CC1,-1.22%
5,CN(C)CCC=C1c2ccccc2C=Cc2ccccc21,7.91%
